High-throughput results: PubChem, National Center for Advancing Translational Sciences (NCATS)
AmpC inh no detg: inhibitors of E. coli AmpC beta-lactamase without detergent. AmpC nitrocefin hydrolysis, absorbance 480 nm, 0.0001% Triton. AID 485341. P00811. 330,000 compounds, 0.52% hits. Potency, µM (highest dose often 57.1 µM), without a hit: at the top dose activity change, negative = inhibition, hits mostly inhibitors;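 note: plate controls were no compound for no effect and no enzyme for full effect; nearly all actives have a fitted effect of over 20% in size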
Target sequence (P00811 whole entry, looked up): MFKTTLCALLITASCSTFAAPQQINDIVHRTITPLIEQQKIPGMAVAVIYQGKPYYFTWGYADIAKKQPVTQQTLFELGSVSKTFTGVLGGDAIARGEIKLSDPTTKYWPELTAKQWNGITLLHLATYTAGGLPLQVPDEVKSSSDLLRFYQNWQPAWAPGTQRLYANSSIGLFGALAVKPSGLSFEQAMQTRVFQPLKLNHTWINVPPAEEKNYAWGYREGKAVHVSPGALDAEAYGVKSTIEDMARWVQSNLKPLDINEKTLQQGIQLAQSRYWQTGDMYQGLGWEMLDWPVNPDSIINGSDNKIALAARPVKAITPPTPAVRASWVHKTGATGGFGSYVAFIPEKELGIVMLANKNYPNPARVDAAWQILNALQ
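20 mM phosphate pH 7.0 + 0.01% (detergent screen) or 0.0001% Triton X-100; 5.3 nM AmpC reagent; cpd preinc 15 min RT; nitrocefin (800 uM stock) to start; A480 q20 s × 4 min; Activity was normalised to no-enzyme and no-compound control wells.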
AmpC detergent: blocks E. coli AmpC beta-lactamase in detergent assay | P00811 | AmpC hydrolysis of nitrocefin, absorbance 480 nm, 0.01% Triton | Potency, µM (highest dose often 114 µM), without a hit: at the top dose activity change, negative = inhibition, hits mostly inhibitors | 370,000 compounds, 0.041% hits | AID 485294;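 note: 0% = no-compound wells and -100% = no-enzyme wells; nearly all actives have a fitted effect of over 25% in size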
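AmpC (5.3 nM in the dispensed reagent) in 20 mM phosphate pH 7.0 with 0.01% (detergent screen) or 0.0001% Triton X-100 was preincubated with compounds for 15 min at room temperature. Nitrocefin was then added from an 800 uM solution, and hydrolysis was followed at 480 nm.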
Giardia FBPA inh: Giardia lamblia aldolase inhibition; A8B2U2; purified Giardia FBPA; Potency, µM (top dose mostly 59.6 µM), inactives show top-dose activity, negative = inhibition, most hits filed as inhibitors; 290,000 compounds, 0.71% hits; AID 2451; note: nearly all actives have a fitted effect of over 55% in size
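Giardia FBPA (40 nM reagent) was preincubated 10 min at RT with compound (up to 57.5 uM final), then substrate plus GAPDH/TPI/NAD/arsenate coupling system with diaphorase/resazurin was added; resorufin fluorescence (525/598 nm) was read after 20 min.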
Sm TGR inh: inhibitors of Schistosoma mansoni thioredoxin glutathione reductase; purified TGR, DTNB reduction, TNB absorbance 405 nm; Potency, µM (titrated, usually from 114 µM), for the others: at the highest dose activity change, negative = inhibition, actives largely listed as inhibitors; 360,000 compounds, 3% hits; AID 485364; Q962Y6; note: nearly all actives have a fitted effect of over 60% in size
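First, TGR (20 nM dispensed) and NADPH were mixed with compound. Second, a 15 min room-temperature incubation followed. Third, further NADPH and then DTNB were added to start the reaction. Finally, TNB absorbance was monitored kinetically.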
* = called active by the depositor; ? = inconclusive; . = no result given; ! = a repeat was not active. Most compounds without a hit are left out; they make up all but 3.6% or so of the library. Calls come from the whole dose curve; as a rule, active = well fitted curve in the direction sought with a large enough effect; inconclusive = small, poorly fitted or top-dose-only effect, or another doubt; inactive = no such curve, though single readings can be large; an effect the other way counts as inactive or inconclusive. Unless noted, % is set by controls: 0 for no effect and ±100 for the full control effect; potency is the fitted concentration of half-maximal effect.

SMILES	AmpC inh no detg	AmpC detergent	Giardia FBPA inh	Sm TGR inh
COc1ccc(CCN2C(=O)CC(NCCc3ccc(S(N)(=O)=O)cc3)C2=O)cc1OC (stereo unspecified)	-4%	2%	4%	18µM*
CCCSc1nnc(N2C(=O)CC(c3ccsc3)C3=C2CCCC3=O)s1 (stereo unspecified)	4.5µM*	?	6%	2%
Cc1ccccc1OCC(=O)Nc1nnc(S(=O)(=O)N2CCCCCC2)s1	.	25%	.	3%
CCc1ccc(-c2nc(CS(=O)CC(=O)NC3CCCCCC3)c(C)o2)cc1 (stereo unspecified)	101%	3%	.	7.9µM*
COC(=O)c1ccccc1NS(=O)(=O)c1cc2c3c(c1)CC(=O)N3CCC2	.	1%	.	19%
Cc1ccc(CN=Cc2[nH]c3ccc(Br)c(Cl)c3c2O)cc1	-18%	1%	?	45µM*
CN(Cc1ccco1)S(=O)(=O)c1nnc(NC(=O)c2ccccc2Cl)s1	-47%	-2%	.	11µM*!
O=S(=O)(CCSc1nc2ccccc2o1)c1nc2ccccc2s1	-28%	-15%	-23%	0.71µM*
CC1NC(=O)NC1CCCCCC(=O)NCCc1ccccc1 (stereo unspecified)	88%	-13%	-6%	32µM*
Cc1nc2ccccc2c(=O)n1/N=C/c1ccc(O)c(O)c1O	-38%	?	7.1µM*	45µM*
COCCN1CCn2c(nc3cc(NC(=O)c4cccs4)ccc32)C1	-6%	-3%	-11%	18µM*
COc1ccc(-c2nc3sc(CCNC(=O)c4cccc(C(F)(F)F)c4)c(C)n3n2)cc1	.	1%	.	13%
CN(Cc1ccco1)C(=O)c1ccc(S(=O)(=O)N2CCCCCC2)cc1	9%	3%	.	1%
COc1ccc(CNC(=O)CCn2c(=O)c3cccn3c3ccc(F)cc32)cc1OC	.	-1%	.	8%
O=C(NCc1cccnc1)/C(=C/c1ccc(-c2cccc(Cl)c2)o1)S(=O)(=O)c1ccccc1	1%	-6%	-2%	?
Cc1ccc(N2C(=O)CC(Sc3nc(C)cc(C)n3)C2=O)cc1 (stereo unspecified)	-10%	2%	-11%	-46%
c1ccc(Nc2cccc(Nc3ccccc3)c2)cc1	-20%	3%	-4%	35µM*
COc1ccc2[nH]c(C)c(C(=O)CN(C)CC3OCCO3)c2c1	-9%	-8%	-9%	25µM*
CC(C)(C)C(=O)n1nc(-c2ccccc2)oc1=O	-1%	-9%	-4%	32µM*
CC(=O)NCc1ccc(C(=O)CSc2nnc(-c3ccncc3)n2Cc2ccccc2)o1	70%	-12%	-17%	35µM*
C=CCn1c(SCC(=O)c2ccc(O)c(O)c2)nnc1-c1cccc(Cl)c1	-23%	-8%	.	-17%
CCOc1ccc2noc3c2c1C(=O)c1ccccc1-3	-19%	-1%	?	?
Cc1ccc(N(C(=O)c2csnn2)C(C(=O)NC2CCCCC2)c2ccncc2)c(C)c1 (stereo unspecified)	3%	6%	2%	9%
CCOc1cc(/C=C\[N+](=O)[O-])ccc1OCC(=O)N1CCOCC1	56%	3%	-1%	10µM*
COc1ccc(-c2coc3cc(O)ccc3c2=O)c(O)c1O	.	.	18µM*	.
SMILES	AmpC inh no detg	AmpC detergent	Giardia FBPA inh	Sm TGR inh
CC(C)(C)C#CCn1c(/C=[N+](\[O-])C2CCCCC2)nc2ccccc21	-14%	-12%	?	-21%
COc1cccc(N2CC(NC(=O)C(c3ccccc3)c3ccccc3)CC2=O)c1 (stereo unspecified)	.	4%	.	2%
CC(C)CCNC(=S)Nc1ccccn1	-18%	-1%	0%	45µM*
COc1ccccc1CNC(=O)Cn1ncc2c(C)n(Cc3ccccc3Cl)c(C)c2c1=O	.	14%	.	?
CCc1ccc(CNC(=O)c2ccc3c(c2)nc2n3CCOC2)cc1	.	-3%	.	3%
NS(=O)(=O)c1ccc(NC(=O)C2Cc3ccccc3CN2C(=O)c2ccco2)cc1 (stereo unspecified)	-30%	-4%	-6%	45µM*
CC[C@@H](C)[C@@H](CO[C@@H](Cc1ccccc1)C(=O)N[C@@H](CCS(C)(=O)=O)C(=O)OC(C)C)NC[C@@H](N)CS	.	.	-16%	.
COc1c2c(cc3c1C(CC(=O)c1c(O)c(OC)c4occc4c1OC)[N+](C)(C)CC3)OCO2 (stereo unspecified)	.	.	-14%	.
CC(=O)N1CC=C2C(C#N)=C(N)C(C#N)(C#N)C(CCc3ccccc3)C2C1 (stereo unspecified)	-23%	-7%	-29%	40µM*
CS(=O)(=O)Nc1ccc(C2=NN(C(=O)C3CCCCC3)C(c3cccs3)C2)cc1 (stereo unspecified)	7.1µM*	-15%	-2%	-1%
